# Experimental data published in PubChem BioAssay (NCATS).
# Records with an inconclusive call do not appear. Activity calls are given as the source filed them. Unless noted, calls come from the whole dose curve; as a rule, active = well fitted curve in the direction sought with a large enough effect; inconclusive = small, poorly fitted or top-dose-only effect, or another doubt; inactive = no such curve, though single readings can be large; an effect the other way counts as inactive or inconclusive.
# Columns and labels:
# [1] = qHTS Assay for Identification of Small Molecule Agonists for Hypoxia Response Element Signaling Pathway (AID 914; active = well fitted activation curve with a large enough effect in the signal ratio, with a control signal flat, not every such curve was filed as active; the % refers to the signal ratio; note: potency is the fitted concentration of half-maximal effect; for activation: % of control where 0% means no effect); settings: ME-180 (cervical carcinoma) HRE-bla reporter, beta-lactamase ratio, CoCl2, 17 h; activation: stronger effect = higher value
# Summary of the method: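 qHTS titration; ME-180 HRE-bla cells; EC50 CoCl2 co-treatment, 17 h at 37 degrees Celsius; CCF4 dye, ex 405nm, em 460nm and 530nm; %Activity from ratio; AC50.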
# [2] = molecular target: Cytochrome P450 2D6 (Homo sapiens) (UniProt P10635); assay: qHTS Assay for Inhibitors and Substrates of Cytochrome P450 2D6 (AID 891); note: nearly all actives have a fitted effect of over 60% in size; note: potency is the fitted concentration of half-maximal effect;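 for activity change, negative = inhibition: luciferin methyl ether substrate demethylated by CYP2D6 with NADPH regeneration; % is set by controls: 0 for no effect and ±100 for the full control effect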
# Sequence of Cytochrome P450 2D6 (Homo sapiens) (P10635 whole entry, looked up): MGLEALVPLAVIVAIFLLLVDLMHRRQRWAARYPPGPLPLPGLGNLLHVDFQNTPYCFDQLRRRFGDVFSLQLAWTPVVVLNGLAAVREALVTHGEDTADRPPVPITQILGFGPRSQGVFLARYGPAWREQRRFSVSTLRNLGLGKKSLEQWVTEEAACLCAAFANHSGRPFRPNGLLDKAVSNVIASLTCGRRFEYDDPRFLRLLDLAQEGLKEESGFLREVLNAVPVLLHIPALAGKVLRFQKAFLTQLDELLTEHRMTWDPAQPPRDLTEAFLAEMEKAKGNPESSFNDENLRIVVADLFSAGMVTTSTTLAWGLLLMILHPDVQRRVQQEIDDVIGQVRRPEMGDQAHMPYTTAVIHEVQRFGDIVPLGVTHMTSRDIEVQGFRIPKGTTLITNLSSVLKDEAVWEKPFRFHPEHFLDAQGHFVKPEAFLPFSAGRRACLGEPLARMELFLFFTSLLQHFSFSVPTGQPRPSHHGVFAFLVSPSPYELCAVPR
# Summary of the method: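 Luminescent read-out of luciferin formed by 5 nM human CYP2D6 demethylating 30 uM Luciferin-ME EGE (Km level) over 60 min at room temperature after NADPH regeneration addition. Data normalized to full inhibition by 1.43 uM quinidine.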
# [3] = Confirmation and Secondary Assay for Modulators of Hemoglobin Beta Chain Splicing at IVS2 654 locus (AID 910);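 note: per-well total GFP intensity by laser scanning cytometry after 2-day treatment; % of control where 0% means no effect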
# Summary of the method: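 HeLa cells stably carrying EGFP interrupted by mutant beta-globin IVS2-654 intron (CMV-driven) were treated with compound for 2 days at 37C; corrected splicing was scored as total peak GFP intensity per well (488 nm excitation, 500-520 nm emission).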
# [4] = Confirmation and Secondary Assay for Modulators of Hemoglobin Beta Chain Splicing at IVS2 705 locus (AID 930);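 note: HeLa cells stably expressing the EGFP-705 splicing reporter; GFP fluorescence per well restored by corrected splicing of the IVS2-705 intron in EGFP; % of control where 0% means no effect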
# Summary of the method: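 Secondary splice-site specificity test uses HeLa expressing CMV-driven EGFP interrupted by IVS2-705; cells were treated 2 days at 37C with 500 nM antisense PNA as positive control.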
# [5] = molecular target: DNA dC->dU-editing enzyme APOBEC-3G (Homo sapiens) (UniProt Q9HC16); assay: qHTS for inhibitors of Vif-A3G interactions: Validation (AID 588379); note: 0% is about no effect
# Sequence of DNA dC->dU-editing enzyme APOBEC-3G (Homo sapiens) (Q9HC16 whole entry, looked up): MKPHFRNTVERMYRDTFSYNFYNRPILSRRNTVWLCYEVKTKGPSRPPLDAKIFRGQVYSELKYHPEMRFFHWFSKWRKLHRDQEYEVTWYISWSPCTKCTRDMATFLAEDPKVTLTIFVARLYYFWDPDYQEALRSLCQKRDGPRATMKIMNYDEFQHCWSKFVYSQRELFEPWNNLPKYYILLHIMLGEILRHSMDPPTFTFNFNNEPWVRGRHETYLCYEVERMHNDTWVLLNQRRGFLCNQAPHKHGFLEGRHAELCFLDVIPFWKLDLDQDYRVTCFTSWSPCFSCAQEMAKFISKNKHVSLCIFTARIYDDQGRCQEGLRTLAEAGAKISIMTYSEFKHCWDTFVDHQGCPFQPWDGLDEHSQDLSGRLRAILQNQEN
# Summary of the method: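 Yellow fluorescence (Ex 488, Em 500-530) of Vif-coexpressing HeLa A3G-eYFP cells, scanned by Acumen cytometer, reports blocked A3G degradation. Cells plated at 700/well overnight at 37 deg C before compound addition, then a further overnight compound incubation at 37 deg C.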
# [6] = NCATS anti-infectives library activity on HEK293 viability as a counter-qHTS vs the C. elegans viability qHTS (AID 1745854); note: % is set by controls: 0 for no effect and ±100 for the full control effect
# Summary of the method: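 CellTiter-Glo luminescence, read on a CCD imager, scored viability of HEK293 cells after 24 hr compound exposure at 37C. Library tested in several concentrations, 1:5 steps, up to 41.7 uM; digitonin served as control.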
# [7] = NCATS anti-infectives library activity on the primary C. elegans qHTS viability assay (AID 1745855; calls by dose curve; note: potency is the fitted concentration of half-maximal effect); settings: C. elegans worm area imaging, day 7
# Summary of the method: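 Titration-based screen in worms: eggs hatched overnight in M9, L1 larvae fed TOP10 capsules in S medium with compound, incubated 21 °C for 7 days; fluorescent objects gated by size and intensity at days 0, 3 and 7.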
# [8] = molecular target: Rap guanine nucleotide exchange factor 4 (Homo sapiens) (UniProt Q8WZA2); assay: Confirmatory qHTS for antagonist of cAMP-regulated guanine nucleotide exchange factor 4 (EPAC2) (AID 1645885); note: nearly all actives have a fitted effect of over 25% in size; note: potency is the fitted concentration of half-maximal effect; for activity change, negative = inhibition: % is set by controls: 0 for no effect and ±100 for the full control effect
# Sequence of Rap guanine nucleotide exchange factor 4 (Homo sapiens) (Q8WZA2 whole entry, looked up): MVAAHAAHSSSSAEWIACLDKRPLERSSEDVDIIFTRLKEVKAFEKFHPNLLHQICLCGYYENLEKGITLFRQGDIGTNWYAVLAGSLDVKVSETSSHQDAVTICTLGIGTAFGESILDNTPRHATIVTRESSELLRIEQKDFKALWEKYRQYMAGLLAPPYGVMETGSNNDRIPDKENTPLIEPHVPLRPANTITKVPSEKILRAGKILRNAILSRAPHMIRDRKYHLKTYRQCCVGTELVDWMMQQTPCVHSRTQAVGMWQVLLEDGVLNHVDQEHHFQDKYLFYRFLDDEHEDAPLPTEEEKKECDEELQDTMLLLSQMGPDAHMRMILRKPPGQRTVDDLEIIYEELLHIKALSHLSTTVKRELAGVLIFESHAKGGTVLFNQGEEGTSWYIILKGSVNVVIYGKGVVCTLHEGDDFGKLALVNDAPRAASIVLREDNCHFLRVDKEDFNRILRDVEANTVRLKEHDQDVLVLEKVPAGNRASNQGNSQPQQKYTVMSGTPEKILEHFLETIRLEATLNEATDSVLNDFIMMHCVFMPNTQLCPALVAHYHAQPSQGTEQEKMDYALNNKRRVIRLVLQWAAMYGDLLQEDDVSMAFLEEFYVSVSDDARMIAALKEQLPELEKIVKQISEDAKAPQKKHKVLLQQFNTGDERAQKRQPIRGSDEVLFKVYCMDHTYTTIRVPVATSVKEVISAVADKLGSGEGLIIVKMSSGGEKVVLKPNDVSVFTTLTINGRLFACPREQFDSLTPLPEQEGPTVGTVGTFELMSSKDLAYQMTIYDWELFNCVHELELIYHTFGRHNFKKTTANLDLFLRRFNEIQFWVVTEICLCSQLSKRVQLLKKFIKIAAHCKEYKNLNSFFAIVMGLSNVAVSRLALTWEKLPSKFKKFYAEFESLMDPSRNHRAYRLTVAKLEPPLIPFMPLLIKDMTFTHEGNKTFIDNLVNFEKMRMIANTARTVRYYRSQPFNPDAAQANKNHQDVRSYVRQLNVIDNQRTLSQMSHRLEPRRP
# [9] = molecular target: Rap guanine nucleotide exchange factor 3 (Homo sapiens) (UniProt O95398); assay: Confirmatory qHTS for antagonist of cAMP-regulated guanine nucleotide exchange factor 3 (EPAC1) (AID 1645880);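 note: plate controls were DMSO only for no effect and full effect of the ATA control for full effect; nearly all actives have a fitted effect of over 55% in size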
# Sequence of Rap guanine nucleotide exchange factor 3 (Homo sapiens) (O95398 whole entry, looked up): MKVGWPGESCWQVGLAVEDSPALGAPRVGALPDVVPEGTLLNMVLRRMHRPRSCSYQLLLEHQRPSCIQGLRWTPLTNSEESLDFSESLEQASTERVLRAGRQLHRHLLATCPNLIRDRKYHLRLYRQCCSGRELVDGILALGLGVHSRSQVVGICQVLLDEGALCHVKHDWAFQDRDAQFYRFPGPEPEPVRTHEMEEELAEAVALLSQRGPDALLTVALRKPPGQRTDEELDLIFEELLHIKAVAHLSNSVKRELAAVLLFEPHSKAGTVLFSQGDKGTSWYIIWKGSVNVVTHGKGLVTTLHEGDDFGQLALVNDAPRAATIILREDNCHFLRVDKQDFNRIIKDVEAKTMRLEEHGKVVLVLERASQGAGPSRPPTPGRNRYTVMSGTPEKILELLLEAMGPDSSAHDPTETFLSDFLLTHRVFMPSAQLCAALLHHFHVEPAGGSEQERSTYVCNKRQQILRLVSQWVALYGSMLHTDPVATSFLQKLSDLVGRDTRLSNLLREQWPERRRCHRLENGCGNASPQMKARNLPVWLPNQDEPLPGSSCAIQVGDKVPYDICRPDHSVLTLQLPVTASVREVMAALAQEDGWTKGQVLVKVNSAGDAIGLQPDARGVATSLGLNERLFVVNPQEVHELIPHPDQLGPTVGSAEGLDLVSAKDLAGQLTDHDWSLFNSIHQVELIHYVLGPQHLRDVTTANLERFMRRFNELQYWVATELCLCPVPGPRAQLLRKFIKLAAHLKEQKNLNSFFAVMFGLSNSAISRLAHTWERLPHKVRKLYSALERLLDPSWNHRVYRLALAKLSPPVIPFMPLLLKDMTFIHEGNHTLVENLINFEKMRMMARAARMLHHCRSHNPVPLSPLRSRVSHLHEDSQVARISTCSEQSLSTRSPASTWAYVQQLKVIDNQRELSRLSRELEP
# Summary of the method: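 Released BODIPY-GDP fluoresces less than Rap1-bound BODIPY-GDP; the signal is followed at 480/540 nm at 5-min intervals over 30 min, after 5 min at room temperature. Reactions contain 100 nM EPAC1, 250 nM RAP1B-BODIPY-GDP and 50 uM GDP; results are normalized to ATA and DMSO.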
# [10] = molecular target: Catechol O-methyltransferase (Homo sapiens) (UniProt P21964); assay: Confirmatory Screen for Target Class Profiling of Small Molecule Inhibitors of Methyltransferases (AID 1745852); settings: MTase-Glo luminescence, SAH detection, recombinant enzyme; measured here: COMT max response; stronger effect = lower value; for activity change, negative = inhibition: % is set by controls: 0 for no effect and ±100 for the full control effect
# Sequence of Catechol O-methyltransferase (Homo sapiens) (P21964 whole entry, looked up): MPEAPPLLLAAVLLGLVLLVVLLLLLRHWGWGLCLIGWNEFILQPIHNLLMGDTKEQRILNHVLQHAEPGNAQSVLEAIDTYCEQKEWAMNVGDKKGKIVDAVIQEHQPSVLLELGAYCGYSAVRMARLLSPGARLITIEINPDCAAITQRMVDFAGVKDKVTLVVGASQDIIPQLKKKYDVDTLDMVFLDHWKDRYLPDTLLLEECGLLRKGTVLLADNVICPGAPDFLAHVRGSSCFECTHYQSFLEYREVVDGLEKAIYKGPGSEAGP
# [11] = molecular target: Guanidinoacetate N-methyltransferase (Homo sapiens) (UniProt Q14353); assay: as above; settings: MTase-Glo luminescence, SAH detection, recombinant enzyme; at 57.3 µM (top of the series)
# [12] = molecular target: Nicotinamide N-methyltransferase (Homo sapiens) (UniProt P40261); assay: as above; settings: MTase-Glo luminescence, SAH detection, recombinant enzyme; measured here: NNMT max response; stronger effect = lower value
# Sequence of Nicotinamide N-methyltransferase (Homo sapiens) (P40261 whole entry, looked up): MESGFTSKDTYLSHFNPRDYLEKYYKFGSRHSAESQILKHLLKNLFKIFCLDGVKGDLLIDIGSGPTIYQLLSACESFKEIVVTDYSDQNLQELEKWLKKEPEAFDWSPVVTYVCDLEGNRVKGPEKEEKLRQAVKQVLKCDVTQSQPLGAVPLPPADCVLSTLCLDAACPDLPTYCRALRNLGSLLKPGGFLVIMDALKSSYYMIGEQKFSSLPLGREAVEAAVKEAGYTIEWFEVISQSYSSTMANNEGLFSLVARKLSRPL
# [13] = molecular target: Phenylethanolamine N-methyltransferase (Homo sapiens) (UniProt P11086); assay: as above; settings: MTase-Glo luminescence, SAH detection, recombinant enzyme; measured here: PNMT max response; stronger effect = lower value
# Sequence of Phenylethanolamine N-methyltransferase (Homo sapiens) (P11086 whole entry, looked up): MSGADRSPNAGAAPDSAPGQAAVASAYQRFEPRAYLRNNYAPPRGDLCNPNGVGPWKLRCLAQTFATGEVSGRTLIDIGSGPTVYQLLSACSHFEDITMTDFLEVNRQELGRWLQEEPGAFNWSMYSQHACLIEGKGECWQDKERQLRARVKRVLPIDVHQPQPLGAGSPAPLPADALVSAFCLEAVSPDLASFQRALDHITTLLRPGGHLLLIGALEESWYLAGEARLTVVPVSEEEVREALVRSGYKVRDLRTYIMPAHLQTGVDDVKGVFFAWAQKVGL
smiles,measurement,setting,value
COc1ccc(CNc2ccnc(-c3cccc(C#N)c3)n2)c(OC)c1,activation,[1],-5.53% (inactive)
COc1c(O)cc2oc3cc(O)c(CC=C(C)C)c(O)c3c(=O)c2c1CC=C(C)C,Potency,[2],31.6 µM (active)
same,Potency,[3],inactive
same,outcome,[4],inactive
same,outcome,[5],inactive
same,outcome,[6],inactive
same,Potency,[7],6.48 µM (active)
COc1ccc(C(=O)N2CCC[C@@]3(CCN(Cc4cc(C(F)(F)F)cc(C(F)(F)F)c4)C3)C2)cc1,Potency,[8],55.5 µM (active)
CN(C)c1ncnc2ccc(-c3ccccc3C(F)(F)F)cc12,Potency,[8],44.1 µM (active)
COc1ccc(C(=O)N2CCC3(CCN(Cc4cc(C(F)(F)F)cc(C(F)(F)F)c4)CC3)CC2)cc1,Potency,[8],35 µM (active)
COc1cccc(-c2nccc(NCc3cccs3)n2)c1,Potency,[2],0.316 µM (active)
same,Potency,[8],62.2 µM (active)
COc1cccc(Cn2c(=O)c(-c3cccs3)nc3cnc(Nc4cccc(OC)c4)nc32)c1,Potency,[9],inactive
same,Potency,[8],inactive
O=C(CCCCCN1C(=O)c2cccc3cccc(c23)C1=O)NO,activity,[10],0.323%
same,"activity change, negative = inhibition",[11],0.722%
same,activity,[12],-12.3%
same,activity,[13],-6.54%
COc1ccc(CNc2nc(-c3ccc4c(c3)OCO4)nc3ccccc23)c(OC)c1,Potency,[8],inactive
COc1ccccc1-c1ccc2ncnc(N(C)Cc3ccco3)c2c1,Potency,[8],39.3 µM (active)
COc1ccc(-c2nc3cnc(Nc4cccc(OC)c4)nc3n(Cc3cccs3)c2=O)cc1,Potency,[8],44.1 µM (active)
Cc1c(CC(C)(C)C(=O)O)n(Cc2ccc(Cl)cc2)c2ccc(F)cc12,Potency,[2],inactive
same,outcome,[5],inactive
same,Potency,[8],27.8 µM (active)
COc1ccc(CNc2ncncc2-c2ccccc2C(F)(F)F)c(OC)c1,Potency,[2],0.398 µM (active)
COc1ccc(Oc2ncc3ncc(=O)n(C4CC4)c3n2)cc1,activation,[1],-9.06% (inactive)
O=c1c(CCc2ccccc2)nc2cnc(N3CCOCC3)nc2n1CCc1ccccc1,activation,[1],-4.33% (inactive)
COc1ccccc1CCn1c(=O)c(-c2cccc(Cl)c2)nc2cncnc21,activation,[1],-1.79% (inactive)
COc1ccc(-n2c(=O)c(-c3ccccc3)nc3cnc(N4CCOCC4)nc32)cc1,activation,[1],-1.88% (inactive)
CN(C)Cc1ccccc1-c1nc(NC2CC2)c2ccccc2n1,Potency,[2],3.98 µM (active)
CN(C)Cc1ccccc1-c1nccc(N(C)Cc2ccco2)n1,Potency,[2],0.794 µM (active)
CCNc1ncc2nc(-c3cn(C)c4ccccc34)c(=O)n(CCC#N)c2n1,Potency,[2],3.98 µM (active)
c1nc(NCCN2CCOCC2)c2cc(-c3ccoc3)ccc2n1,Potency,[2],2 µM (active)
CCNc1ncc2nc(-c3cc(F)cc(F)c3)c(=O)n(CCc3ccccc3)c2n1,Potency,[1],1 µM (active)
Cn1cc(-c2nc3cnc(N4CCNCC4)nc3n(-c3ccccc3)c2=O)c2ccccc21,Potency,[1],3.98 µM (active)
